Assay outcomes (PubChem BioAssay)
This is a sample that favours compounds with a hit; in the whole collection about 22% have one here.
Cycloheximide cs: counter-screen hit for Shiga toxin inhibitors, cycloheximide | cell reporter, cycloheximide protein synthesis inhibition counterscreen | max response, % | 12% of 300,000 active | AID 2314; in the data active = max response mostly above about 13%, no sharp cut-off; inactive = mostly below about 14%; also: read at 38.3 µM for the half of the compounds with a filed dose
Pf growth 48h: inhibits P. falciparum growth in the first generation, 48 h. P. falciparum luciferase growth in erythrocytes, 48 h. 5.9% of 310,000 active. AID 504832. Potency, µM (highest dose often 28.7 µM), actives largely listed as inhibitors
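Here the parasites carry a stable luciferase gene and grow inside erythrocytes in Albumax-based RPMI medium with compound for one erythrocytic cycle. Activity is scored as loss of luminescent signal.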
Pf growth 96h: P. falciparum growth inhibition at 96 hours. P. falciparum luciferase reporter growth, 96 h. Potency, µM (doses to about 28.7 µM), usual class: inhibitors. 6.9% of 320,000 active. AID 504834
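Erythrocytes infected with luciferase-expressing P. falciparum were dispensed at 2% hematocrit and 0.05% parasitemia (final), then incubated with compounds 96 hours at 37 C in 5% CO2. Luminescence after detection reagent addition reported growth.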
LmPK inhibitor: blocks Leishmania mexicana pyruvate kinase activity; Q27686; purified LmPK, Kinase-Glo ATP luminescence, 1 h; Potency, µM (top dose mostly 57.5 µM), hits mostly inhibitors; 0.37% of 290,000 active
Target sequence (Q27686 whole entry, looked up): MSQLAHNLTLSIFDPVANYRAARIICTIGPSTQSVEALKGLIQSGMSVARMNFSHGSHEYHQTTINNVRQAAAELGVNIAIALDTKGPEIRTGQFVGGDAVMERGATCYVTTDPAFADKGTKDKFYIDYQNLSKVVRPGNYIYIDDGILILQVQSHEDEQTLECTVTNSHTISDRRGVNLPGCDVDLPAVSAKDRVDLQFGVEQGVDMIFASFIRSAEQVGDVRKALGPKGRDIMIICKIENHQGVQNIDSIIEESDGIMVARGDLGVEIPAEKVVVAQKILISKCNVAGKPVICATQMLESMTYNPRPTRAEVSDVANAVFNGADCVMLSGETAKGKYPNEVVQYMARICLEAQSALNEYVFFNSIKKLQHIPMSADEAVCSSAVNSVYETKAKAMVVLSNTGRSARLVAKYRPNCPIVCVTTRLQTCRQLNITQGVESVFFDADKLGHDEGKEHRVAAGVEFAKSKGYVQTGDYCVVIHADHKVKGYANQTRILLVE
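Screened at intermediate enzyme activity to detect both inhibitors and activators: LmPK at 0.1 nM, with a 0.5 nM enzyme column as activation reference. PEP 0.5 mM, ADP 0.1 mM; ATP detected by luminescence after 1 h.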
Shiga inhibitor: Shiga toxin inhibition; 9.2% of 290,000 active; AID 2315; inhibition, % at 38.7 µM; Vero cells, Shiga toxin protein synthesis inhibition reporter; in the data active = inhibition mostly above about 28%, no sharp cut-off; inactive = mostly below about 43%
A number is an active result; - = inactive; ? = inconclusive; . = not tested or not shown. Unless noted, calls follow the shape of the dose curve; as a rule, active = well fitted inhibition curve with a large enough effect; inconclusive = small, poorly fitted or top-dose-only effect, or another doubt; inactive = no such curve, though single readings can be large or run the other way.

SMILES	Cycloheximide cs	Pf growth 48h	Pf growth 96h	LmPK inhibitor	Shiga inhibitor
C=CCn1c(SCC(=O)N(C)C)nc2sc3c(c2c1=O)CCC3	-	-	-	-	-
O=C(COC(=O)C1CC(=O)N(c2ccc3c(c2)OCCO3)C1)NC1CCCc2ccccc21 (configuration not stated)	19.6	-	-	-	44.8
Cc1cc2cc(CNC(=O)c3ccco3)ccc2n1C	-	?	?	-	-
O=C(N/N=C/c1cccn1-c1cccc(C(=O)O)c1)Nc1ccccc1	31.3	-	-	-	52.0
C/C(=N/OC(=O)c1ccc(C(F)(F)F)cc1)c1oc(C)nc1C	-	?	-	?	-
COc1ccc(-c2[nH]c(-c3ccc(C)cc3)nc2SCC(=O)NCc2ccco2)cc1OC	-	.	-	-	-
CCc1nnc(NC(=O)CSc2nc3c(cc2C#N)CCCC3)s1	35	-	-	-	58
CCc1ccc(OCCOCCN2CCN(C)CC2)cc1	-	-	-	-	-
COc1ccc(/C=C/C(=O)c2ccc3c4c(cccc24)CC3)cc1OC	-	?	?	-	-
O=c1oc(Cc2ccccc2)nc2ccccc12	13.7	-	-	-	-
CCc1nc(Nc2cccc(F)c2)c2oc3ccccc3c2n1	-	?	?	-	-
COc1ccc(CCNC(=O)c2ccccc2)cc1	28.2	-	?	-	117.3
CCn1ccnc1CNC(=O)c1cc(COc2ccc(F)cc2F)on1	-	?	-	-	-
Cc1ccsc1C(=O)Nc1ccc2c(c1)OCCO2	29	-	-	16µM	27
CC(=O)Nc1ccc(SCCCC(=O)c2ccccc2)cc1	29	-	-	-	72
CC(C)c1ccc(N(C(=O)c2ccco2)C(C(=O)NC2CCCC2)c2ccncc2)cc1 (configuration not stated)	33	-	-	-	73
CC1CCCCN1CCNC(=O)c1ccc2c(c1)N(Cc1ccccc1)C(=O)c1ccccc1S2(=O)=O (configuration not stated)	-	5.2µM	?	-	-
Cc1cc(NC(=O)COC(=O)C2CC(=O)N(c3ccccc3Cl)C2)no1 (configuration not stated)	-	-	?	-	-
CC[C@H](C)[C@H](NC(=O)[C@H](Cc1ccc(O)cc1)NC(=O)[C@@H](NC(=O)[C@H](CCCN=C(N)N)NC(=O)[C@@H](N)CC(=O)O)C(C)C)C(=O)N[C@@H](Cc1cnc[nH]1)C(=O)N1CCC[C@H]1C(=O)O	-	.	.	.	-
CN(C(=O)c1ccncc1)c1nnc(-c2cnccn2)s1	-	-	-	-	-
CNC(=S)N/N=C/c1cn(CCOc2ccccc2OC)c2ccccc12	-	?	?	-	-
CCc1cccc(NC(=O)CCc2c(C)nn(-c3ccc(N4CCCCC4)nn3)c2C)c1	40	-	?	-	95
Cc1ccc(OC(=O)c2ccc(Cl)c([N+](=O)[O-])c2)cn1	-	-	?	-	-
C/C(=C\c1ccccc1)CN1CCN(C)CC1	-	-	0.0522µM	-	-
CCOC(=O)[C@H]1[C@H]2COc3ccc(OC)cc3[C@@H]2N2C(=O)CN(Cc3ccccc3)C(=O)[C@@]12C	.	10µM	?	.	.
SMILES	Cycloheximide cs	Pf growth 48h	Pf growth 96h	LmPK inhibitor	Shiga inhibitor
COc1ccccc1NS(=O)(=O)c1cccc(NC(=O)NCCCl)c1	-	-	12µM	-	-
CCOc1ccccc1NC(=O)c1cc(S(=O)(=O)N2CCOCC2)ccc1C	-	-	12µM	-	-
CC(C)c1ccc(NC(=O)CCCN2C(=S)NC(C)(C)CC2C)cc1 (configuration not stated)	-	?	-	-	-
CN(Cc1ccccc1)C(=O)C(C(=O)c1ccc(F)cc1)n1cc(Cl)ccc1=O (configuration not stated)	41	-	?	-	48
CCOC(=O)C1(Cc2ccccc2C)CCCN(C(=O)c2cc(CC)nn2C)C1 (configuration not stated)	-	?	-	-	-
Cc1ccc(S(=O)(=O)n2nnc3ccccc32)c(C)c1C	-	-	-	-	-
CCc1noc(C)c1C(=O)N1CCN(S(=O)(=O)c2ccc(Br)cc2)CC1	.	-	-	.	.
CCOC(=O)NC1(NCc2ccccc2)Oc2ccccc2O1	15.6	?	?	-	-
COc1ccc(NC(=O)/C(Cl)=C(/Cl)S(=O)(=O)Cc2ccc(C)cc2)cn1	-	.	?	-	-
COc1ccc(SCC(CC(C)C)N2CCN(CCc3ccccc3)CCC2=O)cc1 (configuration not stated)	55.8	.	.	.	56.9
Cc1cccc(N2C(=O)CC(Sc3nc(-c4ccccc4)c4cc(Cl)ccc4n3)C2=O)c1 (configuration not stated)	-	-	-	-	-
